This is a sample that favours compounds with a hit; in the whole collection about 9% have one here.
LMNA splice mod: LMNA splicing modulation; actives 0.01% (n = 200,000); HeLa LMNA splicing GFP/RFP minigene ratio, 48 h; AID 1487; Potency, µM (series often up to 46.1 µM), without a hit: at the top dose ratio change, negative = inhibition, actives largely listed as inhibitors; active = well fitted inhibition curve with a large enough effect in the signal ratio, with a control signal flat, not every such curve was filed as active; inconclusive = small, poorly fitted or top-dose-only effect, or effect the other way, or a change in a side signal; the % refers to the signal ratio
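S3 HeLa cells stably expressing lamin A-EGFP splicing minigene plus DsRed2, 600 cells/well, 48 h compound exposure at 37C. Laser-scanning cytometry; analysed as GFP (500-530 nm)/RFP (575-640 nm) total intensity ratio; 0.5% DMSO vehicle.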
IMPase Li cell: membrane-permeable IMPase blocker, potentiated with lithium | CHO-M1 cells, IP1 TR-FRET (IP-One), carbachol + lithium | Potency, µM (titrated, usually from 59.4 µM), for the others: at the highest dose activity, negative = IMPase inhibition, actives largely listed as inhibitors | actives 0.35% (n = 210,000);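 also: IP1 builds up when IMPase is blocked and the TR-FRET signal falls; plate controls were basal vehicle for no effect and high inhibitor control for full effect; nearly all actives have a fitted effect of over 50% in size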
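CHO-M1, 2000 cells/well, 16–30 h culture; cpd + low Li+, 30 min 37C; lysis with d2-IP1/Eu-anti-IP1 Ab, 10 min RT; TR-FRET 665/620 ratio and 620 channel; AC50 via Hill.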
ALDH1A1 block: inhibitors of human aldehyde dehydrogenase 1A1 | Potency, µM (top dose mostly 75.3 µM), inactives show top-dose activity, negative = inhibition, actives largely listed as inhibitors | Purified ALDH1A1, NADH fluorescence, propionaldehyde substrate | P00352 | actives 7.3% (n = 220,000); active = well fitted inhibition curve with a large enough effect, not every such curve was filed as active; inconclusive = small, poorly fitted or top-dose-only effect, or another doubt; inactive = no such curve, though single readings can be large or run the other way;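 also: plate controls were no enzyme wells and a reference inhibitor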
Target sequence (P00352 whole entry, looked up): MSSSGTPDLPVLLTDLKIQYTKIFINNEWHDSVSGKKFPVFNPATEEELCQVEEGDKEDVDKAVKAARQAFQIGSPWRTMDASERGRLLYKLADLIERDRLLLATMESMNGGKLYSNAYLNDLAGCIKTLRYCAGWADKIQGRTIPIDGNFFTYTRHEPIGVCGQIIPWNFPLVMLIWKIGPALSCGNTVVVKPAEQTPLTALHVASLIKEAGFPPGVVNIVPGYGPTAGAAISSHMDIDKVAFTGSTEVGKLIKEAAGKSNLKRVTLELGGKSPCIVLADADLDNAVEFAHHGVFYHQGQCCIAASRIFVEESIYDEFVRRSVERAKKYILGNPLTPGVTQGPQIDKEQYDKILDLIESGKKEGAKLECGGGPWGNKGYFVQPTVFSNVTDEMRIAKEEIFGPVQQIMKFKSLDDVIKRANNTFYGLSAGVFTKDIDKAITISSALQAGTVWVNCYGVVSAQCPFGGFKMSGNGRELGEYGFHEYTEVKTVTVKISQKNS
HPGD inh: HPGD (human) dehydrogenase inhibition; P15428; purified HPGD, NADH fluorescence kinetic, PGE2 substrate; Potency, µM, for inactives: at the highest dose activity change, negative = inhibition, actives largely listed as inhibitors; actives 4.3% (n = 150,000); active = well fitted inhibition curve with a large enough effect, not every such curve was filed as active; inconclusive = small, poorly fitted or top-dose-only effect, or another doubt; inactive = no such curve, though single readings can be large or run the other way
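20 nM HPGD preincubated 15 min at room temperature with compound in 50 mM Tris-HCl pH 8, 0.01% Tween 20. Started with 1 mM NAD+ and 30 uM prostaglandin E2; NADH fluorescence (360/450 nm) read 5 times over 30-s intervals, last minus first.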
KinaseGlo FLuc: counter-screen: inhibitors of Kinase-Glo firefly luciferase | Kinase-Glo luciferase, ATP luminescence, 8 min | Potency, µM (doses to about 38.3 µM), inactives show top-dose activity change, negative = inhibition, usual class: inhibitors | actives 0.28% (n = 200,000); also: nearly all actives have a fitted effect of over 60% in size
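Compound is pinned into ATP-containing buffer (10 uM ATP, imidazole pH 7.2, 7 mM MgCl2). Kinase-Glo luciferase reagent is then added. Light output is recorded following an 8-min room-temperature incubation.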
Numbers without * were called inactive; u = inconclusive; x = no result given; [ ] = another dose, or the depositor's remark. Unless noted, calls follow the shape of the dose curve; as a rule, active = well fitted curve in the direction sought with a large enough effect; inconclusive = small, poorly fitted or top-dose-only effect, or another doubt; inactive = no such curve, though single readings can be large; an effect the other way counts as inactive or inconclusive. Unless noted, % is scaled to controls: 0 for no effect and ±100 for the full control effect; potency is read from the fitted curve at half-maximal effect.

SMILES | LMNA splice mod | IMPase Li cell | ALDH1A1 block | HPGD inh | KinaseGlo FLuc
Nc1ncnc2c1[nH]c(=O)n2C1CC(O)C(CO)O1 (centres undefined) | -5.7% | 5.7% | 0.3% | -1.9% | -2.2%
C#CC(=O)N(c1ccc(OC)c(OC)c1)C(C(=O)NC1CCCC1)c1cccs1 (centres undefined) | -21.6% | 36.1%[38.3 µM] | -2.3% | -5.5% | 2.1%
COc1ccc(S(=O)(=O)N2CCCC2)cc1C(C)C | -4.5%[46 µM] | 4.4% | -1.6% | x | 0.8%
Cc1noc(C)c1COC(=O)c1ccc2c(c1)S(=O)(=O)c1ccccc1C2=O | 0.6% | -11.7%[38.3 µM] | 12.6µM* | 28.2µM* | -3.9%
CCCCNC(=O)c1ccccc1NC(=O)CCC | -1.1%[46 µM] | -4.6% | 15.8% | x | -1.8%
O=C(c1cnccn1)N1CCC[C@@]2(CCN(c3ccncc3)C2)C1 | x | -4.8% | 5.4% | -6.0% | -3.2%
CC(C)NC(=O)N1CCCC2(CCN(C(=O)c3ccco3)CC2)C1 | x | -9.3% | -2.6% | -4.8% | -1.2%
COC(=O)c1c(NC(C)=O)sc2c1CCCCC2 | 12.9% | -1.0% | 15.8µM* | 28.2µM* | -3.1%
COCCCN(C(=S)Nc1c(C)cc(C)cc1C)C(C)c1ccccn1 (centres undefined) | -4.9%[46 µM] | 10.3% | 7.7% | x | 3.6%
O=C(c1nc2ccccn2c1CNCCCn1nnc2ccccc21)N1CCOCC1 | 27.7%[46 µM] | 9.9% | -3.9% | x | -0.9%
COc1ccc2[nH]c(=O)c(CN(Cc3cccnc3)C(=S)NCC3CCCO3)cc2c1 (centres undefined) | 0.3%[46 µM] | 8.1% | u | x | -0.9%
C=CCc1ccc(OCCOCCOc2ccc(C)cc2[N+](=O)[O-])c(OC)c1 | 8.8% | 8.6%[38.3 µM] | 25.1µM* | u | -1.3%
CCOC(=O)c1ccc(NC(=O)CCc2ccc(C)o2)cc1 | -2.5% | -4.5%[38.3 µM] | u | -19.1% | -2.6%
Cc1ccc(-c2nc3ccccc3[nH]2)cc1NC(=O)c1ccc2c(c1)OCO2 | 9.6% | 17.7%[38.3 µM] | 5.4% | -11.3% | -0.9%
O=C(CCCc1nc2ccccc2s1)NCc1ccccc1 | 7.3% | -1.6% | 10.2% | 14.1µM* | 3.1%
COCCN1C(=O)/C(=C/c2ccc(N3CCCC3)cc2C)SC1=S | 21.5%[46 µM] | 11.4% | u | x | -17.0%
CC(=O)Oc1ccc(Oc2ccc(-c3noc(C)n3)cc2)cc1 | u | 23.1%[38.3 µM] | 0.1% | -28.5% | 0.5%
CCc1ccc(NS(=O)(=O)c2ccc(Cl)cc2OC)cc1 | x | x | 0.5% | -9.8% | -4.0%
NC(=O)NC(=O)CSc1nc(C2CCCCC2)n(-c2ccccc2)n1 | u | 0.0% | 6.9% | -7.6% | -0.3%
N#CCCN(C(=O)CO/N=C/c1cccc([N+](=O)[O-])c1)c1ccccc1 | u | 14.3% | 25.1µM* | x | -1.9%
Oc1ccc(C2C(c3ccccc3)=NN=C(c3ccc(Cl)cc3)N2O)c(O)c1 (centres undefined) | -5.9% | 4.0% | 11.2µM* | -3.9% | -0.3%
Cc1cc(C)c2ccc(=S)[nH]c2n1 | -6.3%[9.22 µM] | 2.1% | 3.55µM* | x | 0.1%
O=C(Oc1cc(-c2ccccc2)no1)c1ccc(F)cc1 | 14.5% | -5.7%[38.3 µM] | 8.9% | -9.2% | -0.1%
CCN(CC)C(=O)c1sc(NC(=O)c2ccc3c(c2)OCO3)c(C#N)c1C | -10.0% | 16.5%[38.3 µM] | u | 6.31µM* | -2.0%
Cn1c(=O)[nH]c(=O)c2c1nc(N1CCCCCC1)n2CCCSc1nnnn1-c1ccccc1 | 4.0% | 6.1% | 2.51µM* | -27.7% | -4.1%
C=CCSc1nc2sc3c(c2c(=O)n1CC)CCc1ccccc1-3 | 0.5% | 6.6%[38.3 µM] | 1.58µM* | 2.24µM* | -7.8%
CCOc1ccc(NC(=O)c2cc3c(=O)n(C)c4ccccc4c3n2C)cc1 | 0.7% | 7.94µM* | u | u | -2.9%
Cc1ccc(C(=O)NC(=S)Nc2ccc(N3CCOCC3)cc2)cc1C | 4.5%[46 µM] | 10.2% | u | x | -0.1%
Oc1cc2c(cc1O)[C@@H](c1ccccc1)CNCC2 | 10.8% | 4.7% | 3.2% | 20µM* | -0.2%
COc1cccc(Nc2ncc3nc(CCc4ccccc4)c(=O)n(C)c3n2)c1 | 16.2% | -3.2% | u | x | x

Assay outcomes from PubChem.
